system: VDR:RXRa (NR concentration 270 nM, RXRa partner concentration 90 nM); experiment: PBM binding z-score (relative to random genomic background probes); higher = stronger binding; sequences stand for … in GC…GCGATTGACAGCGTAGAATGAAGG
Protocol: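 Protein-binding microarray (Agilent 4x180K custom design, double-stranded 60-nt probes: 5' GC cap, 34-nt variable region, 24-nt constant primer region; full probe sequence given). Purified or IVT nuclear receptor:RXRα heterodimers (3:1 NR:RXRα, mostly 270:90 nM) or homodimers were incubated for 1 h in PBS with 2% milk and no ligand, then detected with Alexa488 antibodies. Fluorescence from o1-orientation probes (~5 replicates averaged) was converted to z-scores against 500 random hg19 background probes. Variable regions are seed direct-repeat (DR0–DR5) sites, all their single-nucleotide variants and half-site ablations.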

Row | Sequence | PBM binding z-score
1 | ATATCTAGGTAAGACTCAGTTCAGTGAAGAACGC | 0.941
2 | TCATATAGGTACAGGTGAAAGTCGAACGATATGA | 0.846
3 | CGAACTAGGTCAGAACAGGAAAGTGAAGGATGAT | 0.0955
4 | AGTCAAAGTTCAGGACGAGGTAACCTAAAGCACG | 2.94
5 | TAGCCTAGGTCAGAACGGGCCAGTATACGCTATA | 0.299
6 | TCATATAGGAAATACAGGTGAAAGTCGGCATCTA | 1.02
7 | TAGCCTAGGTCATGCGGGCCAGTACAGTGTCGGC | 2.83
8 | CGTCAAAGTTCAAGGTAACGTAACAGAAAGCAGC | 3.78
9 | TCTTATAGGTAAAAGGTGAAAGTCGGTGTGGTAA | 1.66
10 | GCATATAGGTAATAGAAGGTGAAAGTCCGATTGT | 0.0859
11 | TCGAGTAGCTTAGTCGGGGCATTCAGCCAACATA | -0.32
12 | ATACCAAGGTGATCGTGAGGTCGTTGAAACTAAC | 3.53
13 | CGGACTAGGTCAAGGACAGTGAATCTCCGCACGC | 0.867
14 | TCTAGTTGGTCAAAGGTCACACCCTCGAAATGCG | 5.06
15 | CCTTACGGGTCACGAGGTTAGAGCACGACGAGCG | 4.98
16 | CCTTACGGGTCACTCCAGATTATAGCATCGGAGT | 2.72
17 | AGTCAAAGTTCACTAGGTGACGTAAGATTCAGCT | 4.03
18 | ATCGAAAGGTCGTGAGGTGAGGATACAGAAAGGC | 3.46
19 | TTACCAAGGTGAGAGGTCGTTGATGCACGCCTTG | 2.25
20 | AGAATGAGGTTATGAAGATCAGGGAATTGCGGTC | 1.44

Row | Sequence | PBM binding z-score
21 | TCTATTACTTGAAGGGCAACCGACGAGTCCGTTT | 1.28
22 | GCTCGGAGGACAAGGACAGAGCTTTGTCCGTAGA | -0.798
23 | GCTTACGGGTCAAAGCTTATAGCATGAATAGAAT | 3.36
24 | GGAACGAGGGCGTTCGAGTTGATAGCATGGCGAT | 2.22
25 | CCTAGTAGGTCAAGGTCACACACGCTATAGGTAC | 5.04
26 | GCTGCTAGGTCAACTGATGGTCAGCGAAAGCTCG | 1.73
27 | ATCGAAAGGTCGCGAGGTGAGTATACAGAAAGGC | 3.53
28 | CCTACTGTGCCAAGGTCATTGATCAGTCAAAGCA | 3.52
29 | TCTTGAAGATCAGCAGGTTAAGAAAGCTGGCCAA | 0.374
30 | TAGCCTAGGTCATTGGGCCAGTATTGTACGCATC | 2.26
31 | CCTATTGGGCCAAAAAGGTCATTGATGCCGATAA | 5.02
32 | TCATATCGGTAAAGGTGAAAGTCGAACGATATGA | 0.691
33 | CGAACTAGGTTATTGACAGGACAGTGAATAGTAA | 0.204
34 | CCGAGTTGGTCAGGAGGTCACACACCGGATATGA | 4.19
35 | CAGAGTAGGTTATGGGGCATTCAGGCAACGGTGA | 0.214
36 | CCTATTGGGCCATTCAGAGGTCATTGATCATATG | 3.98
37 | GCTTGTAGATCGAGGTTAAGAAAGACTAAGCTAA | 0.413
38 | TTACCAAAGTGAGCTGAGGTCGTTGATCCAACTC | 1.84
39 | TCATATAAGTAAAAGGTGAAAGTCGGTGTGGTAA | 1.24
40 | CCTCGGAGGACAACAGGAGGTCAGAGATGCCAGA | 2.29
